# Assay results: the supplement of paper PMC12282887
# ± gives the standard deviation of the averaged measurements.
# Tested on: E. coli BW25113 marRABp lux reporter
# Assay: promoter activity interaction Z-score (Lux/OD deviation from empty-vector control); higher = stronger promoter induction by the compound
# Description: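 E. coli BW25113 (wild type or ΔmarA/ΔsoxS/Δrob) carrying pTU175 luxCDABE promoter reporters was grown in LB in 384-well plates at 37°C with each of 94 compounds at 4 two-fold concentrations, in biological duplicates. Luminescence and OD600 were read every 30 min for 12 h and integrated as AUC over 8 h (0-8 h WT, 1-9 h mutants). Lux AUC was divided by OD AUC; the interaction score is the residual of a Huber robust fit of each promoter against the empty-vector control, then Z-transformed per promoter.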
smiles,measurement,setting,value
CO/N=C(\C(=O)N[C@@H]1C(=O)N2C(C(=O)O)=C(COC(C)=O)CS[C@H]12)c1csc(N)n1 [Cefotaxime],promoter activity interaction Z-score,"0.0012 µg/ml, genetic background: wild type",-0.109 ± 0.032
same,promoter activity interaction Z-score,"0.0012 µg/ml, genetic background: ΔmarA",-0.16 ± 0.041
same,promoter activity interaction Z-score,"0.0012 µg/ml, genetic background: Δrob",-0.227 ± 0.0043
same,promoter activity interaction Z-score,"0.0012 µg/ml, genetic background: ΔsoxS",-0.0693 ± 0.13
same,promoter activity interaction Z-score,"0.0024 µg/ml, genetic background: wild type",0.0203 ± 0.031
same,promoter activity interaction Z-score,"0.0024 µg/ml, genetic background: ΔmarA",-0.118 ± 0.093
same,promoter activity interaction Z-score,"0.0024 µg/ml, genetic background: Δrob",0.021 ± 0.12
same,promoter activity interaction Z-score,"0.0024 µg/ml, genetic background: ΔsoxS",-0.0591 ± 0.15
same,promoter activity interaction Z-score,"0.0048 µg/ml, genetic background: wild type",-0.2 ± 0.023
same,promoter activity interaction Z-score,"0.0048 µg/ml, genetic background: ΔmarA",-0.394 ± 0.27
same,promoter activity interaction Z-score,"0.0048 µg/ml, genetic background: Δrob",-0.171 ± 0.25
same,promoter activity interaction Z-score,"0.0048 µg/ml, genetic background: ΔsoxS",-0.214 ± 0.072
same,promoter activity interaction Z-score,"0.01 µg/ml, genetic background: wild type",0.0434 ± 0.19
same,promoter activity interaction Z-score,"0.01 µg/ml, genetic background: ΔmarA",-0.126 ± 0.0051
same,promoter activity interaction Z-score,"0.01 µg/ml, genetic background: Δrob",0.448 ± 0.33
same,promoter activity interaction Z-score,"0.01 µg/ml, genetic background: ΔsoxS",0.448 ± 0.066
COc1c(N2C[C@@H]3CCCN[C@@H]3C2)c(F)cc2c(=O)c(C(=O)O)cn(C3CC3)c12 [Moxifloxacin],promoter activity interaction Z-score,"0.011 µg/ml, genetic background: wild type",0.044 ± 0.089
same,promoter activity interaction Z-score,"0.011 µg/ml, genetic background: ΔmarA",0.14 ± 0.15
same,promoter activity interaction Z-score,"0.011 µg/ml, genetic background: Δrob",-0.0981 ± 0.19
same,promoter activity interaction Z-score,"0.011 µg/ml, genetic background: ΔsoxS",0.00173 ± 0.15
same,promoter activity interaction Z-score,"0.022 µg/ml, genetic background: wild type",0.5 ± 0.56
same,promoter activity interaction Z-score,"0.022 µg/ml, genetic background: ΔmarA",1.62 ± 0.86
same,promoter activity interaction Z-score,"0.022 µg/ml, genetic background: Δrob",0.689 ± 0.17
same,promoter activity interaction Z-score,"0.022 µg/ml, genetic background: ΔsoxS",0.0296 ± 0.046
same,promoter activity interaction Z-score,"0.044 µg/ml, genetic background: wild type",4.34 ± 1.7
same,promoter activity interaction Z-score,"0.044 µg/ml, genetic background: ΔsoxS",2.52 ± 1.1
NC(=O)c1cc[n+](CC2=C(C(=O)[O-])N3C(=O)[C@@H](NC(=O)[C@@H](c4ccccc4)S(=O)(=O)O)[C@H]3SC2)cc1 [Cefsulodin],promoter activity interaction Z-score,"1.7 µg/ml, genetic background: wild type",0.0888 ± 0.07
same,promoter activity interaction Z-score,"1.7 µg/ml, genetic background: ΔmarA",-0.156 ± 0.32
same,promoter activity interaction Z-score,"1.7 µg/ml, genetic background: Δrob",-0.151 ± 0.05
same,promoter activity interaction Z-score,"1.7 µg/ml, genetic background: ΔsoxS",-0.273 ± 0.013
same,promoter activity interaction Z-score,"3.5 µg/ml, genetic background: wild type",0.026 ± 0.046
same,promoter activity interaction Z-score,"3.5 µg/ml, genetic background: ΔmarA",-0.154 ± 0.15
same,promoter activity interaction Z-score,"3.5 µg/ml, genetic background: Δrob",-0.188 ± 0.075
same,promoter activity interaction Z-score,"3.5 µg/ml, genetic background: ΔsoxS",-0.12 ± 0.063
same,promoter activity interaction Z-score,"6.9 µg/ml, genetic background: wild type",-0.199 ± 0.15
same,promoter activity interaction Z-score,"6.9 µg/ml, genetic background: ΔmarA",-0.257 ± 0.49
same,promoter activity interaction Z-score,"6.9 µg/ml, genetic background: Δrob",-0.271 ± 0.049
same,promoter activity interaction Z-score,"6.9 µg/ml, genetic background: ΔsoxS",-0.324 ± 0.025
same,promoter activity interaction Z-score,"13.9 µg/ml, genetic background: wild type",1.24 ± 1.6
same,promoter activity interaction Z-score,"13.9 µg/ml, genetic background: ΔmarA",0.729 ± 0.25
same,promoter activity interaction Z-score,"13.9 µg/ml, genetic background: Δrob",0.241 ± 0.029
same,promoter activity interaction Z-score,"13.9 µg/ml, genetic background: ΔsoxS",0.341 ± 0.012
